{"source": "paper PMC7862700", "about": "“An all-to-all approach to the identification of sequence-specific readers for epigenetic DNA modifications on cytosine”", "assay_in_all_cases": "DAPPL (digital affinity profiling via proximity ligation, sequencing); 10 mM Tris-HCl pH 7.5, 50 mM NaCl, 1 mM DTT, 4% glycerol, room temperature, 30 min; GST-TFs on glutathione beads, 16-mer random dsDNA library, 0.1% formaldehyde crosslink after washing; high values mean tight binding", "settings_in_all_cases": "protein: recombinant; tags: N-terminal GST; dsDNA, one strand shown", "key": {"FLI1": {"molecular_target": "T1, FLI1 (Homo sapiens, UniProt Q01543 1-452)", "T1 sequence": "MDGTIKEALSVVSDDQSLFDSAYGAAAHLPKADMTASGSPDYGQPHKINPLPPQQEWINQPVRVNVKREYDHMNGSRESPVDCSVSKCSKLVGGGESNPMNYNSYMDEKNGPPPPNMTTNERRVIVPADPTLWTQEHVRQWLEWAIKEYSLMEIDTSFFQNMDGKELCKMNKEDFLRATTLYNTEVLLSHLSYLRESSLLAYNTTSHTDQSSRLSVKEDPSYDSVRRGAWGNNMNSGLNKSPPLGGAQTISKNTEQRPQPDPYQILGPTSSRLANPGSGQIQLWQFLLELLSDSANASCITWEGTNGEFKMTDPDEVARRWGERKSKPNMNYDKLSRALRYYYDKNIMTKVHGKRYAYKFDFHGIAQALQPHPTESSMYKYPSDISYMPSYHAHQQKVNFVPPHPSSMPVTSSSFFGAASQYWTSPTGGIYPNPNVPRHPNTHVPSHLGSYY", "in_short": "(§1)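 Binding signal is defined as a hexamer's read frequency for one factor over its frequency for the tag-only sample. To obtain reads, GST-fused human transcription factors were expressed in yeast, captured on glutathione beads, barcoded with DNA and pooled with that sample. Pools met 200 nmole of a 16-mer random double-stranded DNA library in Tris/NaCl/DTT/glycerol buffer for 30 min at room temperature before washing, 0.1% formaldehyde crosslinking, proximity ligation (BsaI/T4 ligase, 1 h, 37 °C), PCR and Illumina NextSeq500 sequencing.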"}, "GABPA": {"molecular_target": "T2, GABPA (Homo sapiens, UniProt Q06546 1-454)", "T2 sequence": "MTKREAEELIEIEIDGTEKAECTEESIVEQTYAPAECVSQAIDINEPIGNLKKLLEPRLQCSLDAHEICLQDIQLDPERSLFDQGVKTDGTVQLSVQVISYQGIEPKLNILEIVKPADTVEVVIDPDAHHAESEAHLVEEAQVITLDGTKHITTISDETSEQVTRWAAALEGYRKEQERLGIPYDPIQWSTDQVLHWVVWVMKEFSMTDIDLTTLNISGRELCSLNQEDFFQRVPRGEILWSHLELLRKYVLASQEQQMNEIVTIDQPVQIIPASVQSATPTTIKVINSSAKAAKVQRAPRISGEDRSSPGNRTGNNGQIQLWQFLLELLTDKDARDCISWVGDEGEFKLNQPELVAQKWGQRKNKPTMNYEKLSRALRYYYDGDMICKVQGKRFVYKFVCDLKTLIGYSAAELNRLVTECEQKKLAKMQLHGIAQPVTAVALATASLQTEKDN", "in_short": "as §1"}, "ERG": {"molecular_target": "T3, ERG (Homo sapiens, UniProt P11308 1-479)", "T3 sequence": "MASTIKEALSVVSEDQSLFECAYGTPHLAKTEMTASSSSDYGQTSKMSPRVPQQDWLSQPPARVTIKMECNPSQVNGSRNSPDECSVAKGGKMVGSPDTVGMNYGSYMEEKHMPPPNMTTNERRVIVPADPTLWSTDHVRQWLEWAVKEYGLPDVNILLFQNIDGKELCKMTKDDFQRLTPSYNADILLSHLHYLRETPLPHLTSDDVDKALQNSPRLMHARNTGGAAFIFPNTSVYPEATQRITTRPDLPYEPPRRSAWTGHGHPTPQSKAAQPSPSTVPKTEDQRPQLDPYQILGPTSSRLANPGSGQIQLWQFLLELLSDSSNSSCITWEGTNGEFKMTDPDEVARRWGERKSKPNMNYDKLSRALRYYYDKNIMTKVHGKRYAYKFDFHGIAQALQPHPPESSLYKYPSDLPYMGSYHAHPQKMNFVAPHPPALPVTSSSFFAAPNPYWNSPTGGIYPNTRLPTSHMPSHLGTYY", "in_short": "as §1"}, "ELF1": {"molecular_target": "ELF1 (Homo sapiens, UniProt P32519 1-619)", "sequence (P32519 whole entry)": "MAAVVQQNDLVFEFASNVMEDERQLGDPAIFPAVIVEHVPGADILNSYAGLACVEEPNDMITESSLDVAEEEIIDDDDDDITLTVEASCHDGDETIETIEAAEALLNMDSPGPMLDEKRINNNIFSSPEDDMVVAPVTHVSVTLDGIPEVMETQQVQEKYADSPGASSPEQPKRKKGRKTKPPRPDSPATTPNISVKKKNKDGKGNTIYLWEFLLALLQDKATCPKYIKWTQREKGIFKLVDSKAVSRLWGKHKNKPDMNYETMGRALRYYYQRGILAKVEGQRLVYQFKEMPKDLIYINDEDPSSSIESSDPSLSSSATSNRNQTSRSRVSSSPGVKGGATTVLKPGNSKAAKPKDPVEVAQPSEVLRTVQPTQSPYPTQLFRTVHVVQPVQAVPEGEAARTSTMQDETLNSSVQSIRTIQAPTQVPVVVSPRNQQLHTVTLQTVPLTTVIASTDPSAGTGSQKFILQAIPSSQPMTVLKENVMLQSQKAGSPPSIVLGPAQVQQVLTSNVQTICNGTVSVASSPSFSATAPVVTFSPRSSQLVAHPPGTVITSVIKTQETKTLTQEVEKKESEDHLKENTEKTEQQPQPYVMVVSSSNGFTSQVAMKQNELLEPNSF", "in_short": "as §1"}, "EHF": {"molecular_target": "T4, EHF (Homo sapiens, UniProt Q9NZC4 1-300)", "T4 sequence": "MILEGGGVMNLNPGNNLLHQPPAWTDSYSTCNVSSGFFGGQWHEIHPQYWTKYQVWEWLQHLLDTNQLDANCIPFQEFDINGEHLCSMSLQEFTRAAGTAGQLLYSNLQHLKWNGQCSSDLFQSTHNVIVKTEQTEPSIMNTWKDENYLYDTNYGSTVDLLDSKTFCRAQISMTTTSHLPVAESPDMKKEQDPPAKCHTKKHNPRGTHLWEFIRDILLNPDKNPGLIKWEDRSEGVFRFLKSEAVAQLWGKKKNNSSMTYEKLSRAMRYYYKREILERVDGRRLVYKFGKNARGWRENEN", "in_short": "as §1"}, "SPI1": {"molecular_target": "SPI1 (Homo sapiens, UniProt P17947 1-270)", "in_short": "as §1"}, "SPIB": {"molecular_target": "SPIB (Homo sapiens, UniProt Q01892 1-262)", "sequence (Q01892 whole entry)": "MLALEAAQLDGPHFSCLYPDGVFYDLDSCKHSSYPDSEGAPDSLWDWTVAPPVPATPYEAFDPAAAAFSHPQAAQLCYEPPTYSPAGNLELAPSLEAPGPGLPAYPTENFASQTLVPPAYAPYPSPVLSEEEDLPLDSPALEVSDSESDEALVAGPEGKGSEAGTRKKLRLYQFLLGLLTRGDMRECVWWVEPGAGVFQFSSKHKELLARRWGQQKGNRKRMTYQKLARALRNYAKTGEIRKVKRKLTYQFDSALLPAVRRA", "in_short": "as §1"}, "FEV": {"molecular_target": "T5, FEV (Homo sapiens, UniProt Q99581 1-238)", "T5 sequence": "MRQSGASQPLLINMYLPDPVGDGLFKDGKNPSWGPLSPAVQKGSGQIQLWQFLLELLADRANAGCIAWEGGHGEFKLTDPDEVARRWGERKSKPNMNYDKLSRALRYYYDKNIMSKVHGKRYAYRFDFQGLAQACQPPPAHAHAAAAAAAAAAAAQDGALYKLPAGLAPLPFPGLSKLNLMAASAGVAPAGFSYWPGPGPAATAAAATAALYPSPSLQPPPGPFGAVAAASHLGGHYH", "in_short": "as §1"}, "ETV5": {"molecular_target": "ETV5 (Homo sapiens, UniProt P41161 1-510)", "sequence (P41161 whole entry)": "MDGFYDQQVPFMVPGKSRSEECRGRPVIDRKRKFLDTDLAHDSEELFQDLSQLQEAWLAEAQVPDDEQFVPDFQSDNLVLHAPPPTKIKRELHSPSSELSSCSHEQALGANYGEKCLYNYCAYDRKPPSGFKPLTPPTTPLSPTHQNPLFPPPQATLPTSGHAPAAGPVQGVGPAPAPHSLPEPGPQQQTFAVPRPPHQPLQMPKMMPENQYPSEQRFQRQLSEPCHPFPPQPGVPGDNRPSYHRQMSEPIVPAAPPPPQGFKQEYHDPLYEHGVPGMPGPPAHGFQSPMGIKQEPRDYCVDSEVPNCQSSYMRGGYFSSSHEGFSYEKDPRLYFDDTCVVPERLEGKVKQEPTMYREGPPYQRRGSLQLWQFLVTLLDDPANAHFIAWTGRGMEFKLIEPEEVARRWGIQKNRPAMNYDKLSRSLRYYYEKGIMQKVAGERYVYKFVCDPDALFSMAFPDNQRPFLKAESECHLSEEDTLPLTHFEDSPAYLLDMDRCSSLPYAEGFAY", "in_short": "as §1"}, "SPIC": {"molecular_target": "T6, SPIC (Homo sapiens, UniProt Q8N5J4 1-248)", "T6 sequence": "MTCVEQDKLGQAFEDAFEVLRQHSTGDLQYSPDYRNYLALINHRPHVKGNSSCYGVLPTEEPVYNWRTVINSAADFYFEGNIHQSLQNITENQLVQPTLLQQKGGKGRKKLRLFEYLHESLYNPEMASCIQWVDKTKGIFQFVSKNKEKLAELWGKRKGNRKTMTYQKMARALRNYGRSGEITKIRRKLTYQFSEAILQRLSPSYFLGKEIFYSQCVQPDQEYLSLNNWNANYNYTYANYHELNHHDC", "in_short": "as §1"}, "ELF4": {"molecular_target": "ELF4 (Homo sapiens, UniProt Q99607 1-663)", "sequence (Q99607 whole entry)": "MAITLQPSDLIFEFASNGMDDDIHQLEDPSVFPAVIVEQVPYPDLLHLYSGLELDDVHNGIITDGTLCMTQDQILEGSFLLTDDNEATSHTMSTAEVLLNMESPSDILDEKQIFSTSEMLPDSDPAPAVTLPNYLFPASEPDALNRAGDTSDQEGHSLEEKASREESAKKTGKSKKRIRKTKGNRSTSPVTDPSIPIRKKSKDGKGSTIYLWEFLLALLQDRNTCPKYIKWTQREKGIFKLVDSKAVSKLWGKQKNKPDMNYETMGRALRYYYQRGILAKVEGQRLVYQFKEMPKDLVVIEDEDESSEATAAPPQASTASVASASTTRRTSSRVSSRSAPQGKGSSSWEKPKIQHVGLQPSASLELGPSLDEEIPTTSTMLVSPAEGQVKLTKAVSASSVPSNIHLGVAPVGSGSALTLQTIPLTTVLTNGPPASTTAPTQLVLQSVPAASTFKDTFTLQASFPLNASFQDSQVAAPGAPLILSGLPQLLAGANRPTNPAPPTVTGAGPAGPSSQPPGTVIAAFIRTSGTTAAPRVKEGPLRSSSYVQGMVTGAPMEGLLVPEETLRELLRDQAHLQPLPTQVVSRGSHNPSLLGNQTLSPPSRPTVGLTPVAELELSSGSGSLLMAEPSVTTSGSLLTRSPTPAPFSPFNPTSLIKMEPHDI", "in_short": "as §1"}, "ETV1": {"molecular_target": "ETV1 (Homo sapiens, UniProt P50549 1-477)", "sequence (P50549 whole entry)": "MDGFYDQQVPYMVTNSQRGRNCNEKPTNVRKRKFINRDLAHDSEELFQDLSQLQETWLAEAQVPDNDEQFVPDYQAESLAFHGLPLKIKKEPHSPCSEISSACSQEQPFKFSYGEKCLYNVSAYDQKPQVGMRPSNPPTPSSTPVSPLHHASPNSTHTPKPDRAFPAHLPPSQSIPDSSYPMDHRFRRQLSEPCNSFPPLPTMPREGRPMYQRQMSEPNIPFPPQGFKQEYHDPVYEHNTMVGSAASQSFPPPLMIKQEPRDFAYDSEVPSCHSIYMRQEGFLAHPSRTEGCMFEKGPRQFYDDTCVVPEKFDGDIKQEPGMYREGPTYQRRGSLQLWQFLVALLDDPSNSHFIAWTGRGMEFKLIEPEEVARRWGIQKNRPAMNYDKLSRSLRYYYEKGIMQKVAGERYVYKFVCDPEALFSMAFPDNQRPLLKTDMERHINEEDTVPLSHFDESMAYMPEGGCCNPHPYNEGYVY", "in_short": "as §1"}, "ERF": {"molecular_target": "T7, ERF (Homo sapiens, UniProt P50548 1-548)", "T7 sequence": "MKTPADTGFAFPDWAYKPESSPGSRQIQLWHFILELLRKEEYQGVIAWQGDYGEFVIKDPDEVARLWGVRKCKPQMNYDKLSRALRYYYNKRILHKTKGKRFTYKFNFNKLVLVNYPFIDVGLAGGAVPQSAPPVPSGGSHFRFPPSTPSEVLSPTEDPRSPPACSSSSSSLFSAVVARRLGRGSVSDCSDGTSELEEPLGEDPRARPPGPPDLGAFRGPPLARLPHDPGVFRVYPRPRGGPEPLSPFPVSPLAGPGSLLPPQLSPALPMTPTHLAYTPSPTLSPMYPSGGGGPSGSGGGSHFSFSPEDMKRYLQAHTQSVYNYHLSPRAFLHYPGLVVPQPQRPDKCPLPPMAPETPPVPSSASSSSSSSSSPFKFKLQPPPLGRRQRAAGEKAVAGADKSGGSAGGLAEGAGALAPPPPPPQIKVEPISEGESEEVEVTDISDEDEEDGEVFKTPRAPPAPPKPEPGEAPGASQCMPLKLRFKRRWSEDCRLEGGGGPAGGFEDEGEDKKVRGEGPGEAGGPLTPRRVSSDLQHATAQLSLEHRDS", "in_short": "as §1"}, "ETV3L": {"molecular_target": "T8, ETV3L (Homo sapiens, UniProt Q6ZN32 1-361)", "T8 sequence": "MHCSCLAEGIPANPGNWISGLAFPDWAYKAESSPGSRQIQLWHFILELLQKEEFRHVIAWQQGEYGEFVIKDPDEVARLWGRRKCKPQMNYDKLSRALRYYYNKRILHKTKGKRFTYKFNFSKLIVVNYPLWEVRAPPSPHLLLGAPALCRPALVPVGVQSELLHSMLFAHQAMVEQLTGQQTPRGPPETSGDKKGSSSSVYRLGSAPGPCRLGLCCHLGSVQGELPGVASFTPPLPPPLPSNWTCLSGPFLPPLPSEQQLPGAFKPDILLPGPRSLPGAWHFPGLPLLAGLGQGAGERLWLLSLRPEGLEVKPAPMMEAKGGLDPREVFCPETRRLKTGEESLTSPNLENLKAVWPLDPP", "in_short": "as §1"}, "ETS2": {"molecular_target": "T9, ETS2 (Homo sapiens, UniProt P15036 1-469)", "T9 sequence": "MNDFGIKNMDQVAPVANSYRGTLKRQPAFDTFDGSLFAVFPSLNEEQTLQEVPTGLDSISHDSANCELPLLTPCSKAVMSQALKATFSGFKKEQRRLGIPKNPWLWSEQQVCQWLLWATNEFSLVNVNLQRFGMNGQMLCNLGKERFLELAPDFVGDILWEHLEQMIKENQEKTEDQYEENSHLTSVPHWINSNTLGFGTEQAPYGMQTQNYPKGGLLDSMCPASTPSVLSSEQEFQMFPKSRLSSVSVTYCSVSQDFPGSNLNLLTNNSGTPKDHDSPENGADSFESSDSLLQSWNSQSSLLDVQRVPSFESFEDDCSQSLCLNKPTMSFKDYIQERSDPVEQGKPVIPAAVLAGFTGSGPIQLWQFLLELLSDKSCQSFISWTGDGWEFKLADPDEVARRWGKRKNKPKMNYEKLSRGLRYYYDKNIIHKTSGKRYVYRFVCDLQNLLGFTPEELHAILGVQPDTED", "in_short": "as §1"}, "SPDEF": {"molecular_target": "T10, SPDEF (Homo sapiens, UniProt O95238 1-335)", "T10 sequence": "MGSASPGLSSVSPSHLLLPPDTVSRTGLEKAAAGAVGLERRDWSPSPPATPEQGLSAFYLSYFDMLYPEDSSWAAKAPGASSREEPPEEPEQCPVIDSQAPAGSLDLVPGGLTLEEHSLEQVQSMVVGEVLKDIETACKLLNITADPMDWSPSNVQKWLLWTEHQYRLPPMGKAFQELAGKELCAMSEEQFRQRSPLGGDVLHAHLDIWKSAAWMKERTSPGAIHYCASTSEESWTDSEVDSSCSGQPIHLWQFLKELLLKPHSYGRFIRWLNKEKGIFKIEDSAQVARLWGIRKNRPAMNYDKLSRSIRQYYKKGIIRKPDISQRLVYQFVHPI", "in_short": "as §1"}, "ETV3": {"molecular_target": "T11, ETV3 (Homo sapiens, UniProt P41162-2 1-143)", "T11 sequence": "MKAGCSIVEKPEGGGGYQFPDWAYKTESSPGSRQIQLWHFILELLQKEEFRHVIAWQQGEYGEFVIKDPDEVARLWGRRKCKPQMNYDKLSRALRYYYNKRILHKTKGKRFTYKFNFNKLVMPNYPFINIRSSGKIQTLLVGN", "in_short": "as §1"}, "ETV6": {"molecular_target": "ETV6 (Homo sapiens, UniProt P41212 1-452)", "sequence (P41212 whole entry)": "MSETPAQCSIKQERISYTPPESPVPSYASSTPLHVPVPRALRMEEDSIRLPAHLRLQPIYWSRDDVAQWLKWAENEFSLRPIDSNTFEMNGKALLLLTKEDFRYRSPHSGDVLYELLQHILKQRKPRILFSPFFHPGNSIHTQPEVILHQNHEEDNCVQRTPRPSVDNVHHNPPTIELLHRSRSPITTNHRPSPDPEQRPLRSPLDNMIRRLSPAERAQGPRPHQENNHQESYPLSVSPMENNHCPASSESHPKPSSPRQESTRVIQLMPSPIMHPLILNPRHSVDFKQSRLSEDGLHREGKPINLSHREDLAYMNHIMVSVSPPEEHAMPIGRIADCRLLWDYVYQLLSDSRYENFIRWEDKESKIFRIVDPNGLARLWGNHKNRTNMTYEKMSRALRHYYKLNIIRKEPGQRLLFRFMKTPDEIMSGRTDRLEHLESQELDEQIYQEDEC", "in_short": "as §1"}}}
{"sequence": "CGCGAC", "values": [{"measurement": "binding signal", "setting": "FLI1", "value": "1.08 fold enrichment (6-mer frequency, TF over GST control)"}, {"measurement": "binding signal", "setting": "GABPA", "value": "1.09 fold enrichment (6-mer frequency, TF over GST control)"}, {"measurement": "binding signal", "setting": "ERG", "value": "1.04 fold enrichment (6-mer frequency, TF over GST control)"}, {"measurement": "binding signal", "setting": "ELF1", "value": "1.12 fold enrichment (6-mer frequency, TF over GST control)"}, {"measurement": "binding signal", "setting": "EHF", "value": "1.12 fold enrichment (6-mer frequency, TF over GST control)"}, {"measurement": "binding signal", "setting": "SPI1", "value": "1.08 fold enrichment (6-mer frequency, TF over GST control)"}, {"measurement": "binding signal", "setting": "SPIB", "value": "1.11 fold enrichment (6-mer frequency, TF over GST control)"}, {"measurement": "binding signal", "setting": "FEV", "value": "1.01 fold enrichment (6-mer frequency, TF over GST control)"}, {"measurement": "binding signal", "setting": "ETV5", "value": "1.08 fold enrichment (6-mer frequency, TF over GST control)"}, {"measurement": "binding signal", "setting": "SPIC", "value": "1.31 fold enrichment (6-mer frequency, TF over GST control)"}, {"measurement": "binding signal", "setting": "ELF4", "value": "1.09 fold enrichment (6-mer frequency, TF over GST control)"}, {"measurement": "binding signal", "setting": "ETV1", "value": "1.06 fold enrichment (6-mer frequency, TF over GST control)"}, {"measurement": "binding signal", "setting": "ERF", "value": "1.16 fold enrichment (6-mer frequency, TF over GST control)"}, {"measurement": "binding signal", "setting": "ETV3L", "value": "1.04 fold enrichment (6-mer frequency, TF over GST control)"}, {"measurement": "binding signal", "setting": "ETS2", "value": "1.12 fold enrichment (6-mer frequency, TF over GST control)"}, {"measurement": "binding signal", "setting": "SPDEF", "value": "1.08 fold enrichment (6-mer frequency, TF over GST control)"}, {"measurement": "binding signal", "setting": "ETV3", "value": "1.04 fold enrichment (6-mer frequency, TF over GST control)"}, {"measurement": "binding signal", "setting": "ETV6", "value": "1.04 fold enrichment (6-mer frequency, TF over GST control)"}]}
